Data as given in PubChem BioAssay AID1347073 (National Center for Advancing Translational Sciences (NCATS), 2019).
Among all 45,000 compounds or so, about 200 (0.44%) were called active. Not shown: some 7% with an inconclusive outcome. What follows is part of a selection rich in actives, with near analogues and random picks from the rest. A number with no mark means an inactive call. Calls come from the whole dose curve; as a rule, active = well fitted activation curve with a large enough effect; inconclusive = small, poorly fitted or top-dose-only effect; inactive = no such curve, though single readings can be large or run the other way.

Assay: qHTS of TDP-43 Inhibitors: NCGC Sytravon Library Screen; note: nearly all actives have a fitted effect of over 55% in size; for growth rescue (activation): 0% is about no effect
Settings: yeast TDP-43 toxicity rescue, BacTiter-Glo growth, 24 h; series mostly up to 46.1 µM; growth rescue (activation): at the top concentration
Text: The goal of this project is to identify new chemical probes capable of reversing the toxicity associated with TDP-43 which is associated with frontotemporal lobar degeneration and amyotrophic lateral sclerosis. These compounds will provide a complementary approach to deciphering the tangled mechanisms of toxicity and protection that we have uncovered through genome-wide genetic screens and are beginning to uncover in a large-scale proteomics analysis with mass spectroscopy. To this end, a miniaturized assay was developed to be screened against the Molecular Libraries Small Molecule Repository (MLSMR) to discover TDP-43 inhibitors. Please note that in the set-up this yeast-based assay compounds that inhibit as TDP-43, have a read-out as activators. NIH Chemical Genomics Center [NCGC] NIH Molecular Libraries Probe Centers Network [MLPCN] Assay Submitter (PI): Susan Lindquist, Whitehead Institute/MIT MLPCN Grant: R21 NS060957
Dispense 2.5 microL yeast galactose medium per 1536-well plate, pin compound, dispense 2.5 microL TDP-43 expressing yeast in galactose medium at OD600=0.02 (pregrown in raffinose medium to mid-log phase) per well, incubate for 24 hr at 30 deg C, and cell growth will be measured using 5 microL of Bactiter/Glo reagent to entire plate and read using Luminescence Protocol in ViewLux.
Potency is the fitted concentration of half-maximal effect.

SMILES	growth rescue (activation) [%]	Potency
CC(C)(C)SCCNC(=O)c1cccc([N+](=O)[O-])c1	3.85	–
COc1ccc(N2CCN(C(=O)C3CCN(C(=O)c4ccccc4Cl)CC3)CC2)cc1	9.74	–
Cc1ccc(C)c(S(=O)(=O)N2CCN(c3ncnc4sccc34)CC2)c1	–	11.2 µM (active)
COc1ccc(C(C(=O)NC2CCCC2)N(CCCO)C(=O)Cn2nnc(-c3ccc(C)o3)n2)cc1 (stereo not drawn)	-3.96	–
Cc1ccc(OCc2n[nH]c(=S)n2-c2ccc(C)cc2)cc1	12.9	–
CC(CN1CCC(n2nccc2NC(=O)C2CCCC2)CC1)c1ccccc1 (stereo not drawn)	16.5	–
Cn1c(NCc2cccnc2)nc2cc(-c3ccc(F)cc3)sc2c1=O	0.425	–
CC(C)(C)c1ccc(CN2C(=O)c3ccccc3S2(=O)=O)cc1	-10.6	–
O=C1NC(c2ccc(-c3ccccc3[N+](=O)[O-])o2)C(C(=O)c2ccc(Cl)cc2)C(O)(C(F)(F)F)N1 (stereo not drawn)	7.15	–
Cc1nn(-c2ccccc2)c2c1C(c1cccc([N+](=O)[O-])c1)N(c1ccccc1)C(=O)N2 (stereo not drawn)	-1.22	–
O=C(CCn1c(=O)c2sccc2n(Cc2ccc(F)cc2)c1=O)NCc1ccc2c(c1)OCO2	11	–
COCCCNC(=S)N1CCCC(c2nc3cc(C)c(C)cc3[nH]2)C1 (stereo not drawn)	8.91	–
O=C(COC(=O)c1ccncc1)Nc1ccc2c(c1)OCO2	5.9	–
c1cc(-c2ccc3[nH]ccc3c2)n2ccnc2c1	-5.58	–
CCC1CCCCN1C(=O)CSc1nc2c(c(=O)n(C)c(=O)n2C)n1C (stereo not drawn)	-3.65	–
CC(C)(C)c1nnc2sc(SCC(O)=C(C#N)c3nc4ccccc4[nH]3)nn2c1=O	2.04	–
CC(C)(C)NC(=O)C(=O)NN=C1CCCCCCC1	5	–
O=C(CN1C(=O)NC2(CCCCCC2)C1=O)Nc1ccc([N+](=O)[O-])cc1	26.5	–
CC1(C(=O)NCc2ccc3c(c2)OCO3)CCN1C(=O)Cc1cccc2ccccc12 (stereo not drawn)	22.8	–
Nn1c(SCC(=O)Nc2ccc3c(c2)CCC3)nnc1C1CC1	12	–
Cc1noc(C)c1-c1ccc(C(=O)NCc2ccncc2)c2occc12	-0.761	–
O=C(C1CCN(S(=O)(=O)c2ccc(Br)s2)CC1)N1CCN(C2CCCCC2)CC1	9.07	–
CCN(CC)C(=O)CN(c1cccc([N+](=O)[O-])c1)S(=O)(=O)c1ccccc1	-34.4	–

SMILES	growth rescue (activation) [%]	Potency
CCc1cc(-c2nnc(SCC(=O)NC3CC3)n2C)cs1	0.827	–
COc1ccc(C(=O)Nc2ccc(N3CCC(C)CC3)cc2)cc1Br	5.41	–
Cn1cc(CN2CCCCC2c2ccccn2)c(-c2ccc3c(c2)OCCO3)n1 (stereo not drawn)	-18.4	–
COc1ccc(C(=O)OCc2cc(=O)n3ccsc3n2)cc1F	21.7	–
O=C(O)CC1(CC(=O)Nc2cccc(C(F)(F)F)c2)CCCC1	19.5	–
CN(Cc1nc2ccccc2s1)C(=O)c1ccc(F)cc1	0.189	–
CN(CC(=O)NC(=O)Nc1ccccc1F)Cc1ccccc1	-6.54	–
NS(=O)(=O)c1cccc(NC(=O)CN2CCCc3ccccc32)c1	12.9	–
CCn1c(CSc2nc(C)cc(C)n2)nnc1SCC(N)=O	2.73	–
COc1ccc(CNC(=O)CN2C(=O)c3ccccc3S2(=O)=O)cc1	-1.25	–
O=C(c1cccs1)c1cn(CCOc2ccc(Cl)cc2)c2ccccc12	-4.83	–
O=C(NCc1ccc(F)cc1)c1cc(C2CCCCN2C(=O)c2cccs2)on1 (stereo not drawn)	22.8	–
O=C(NC1CC1)C(Cc1ccccc1)NS(=O)(=O)c1ccccc1F (stereo not drawn)	5.63	–
Cc1ccc(SCC(=O)NNC(=O)c2ccc(S(C)(=O)=O)cc2)cc1	-21.6	–
Cc1ccc(C)c(NC(=O)CN(C)C(=O)COc2ccc3ccccc3c2)c1	-0.898	–
CC(C(=O)Nc1ccc(F)c(F)c1F)N1CCCCCC1 (stereo not drawn)	14.6	–
CN(C)c1ccnc(Nc2ccc(F)cc2)c1C#N	9.98	–
COc1ccc(S(=O)(=O)N2CCOCC2)cc1NC(=O)CSc1nnc(NC2CC2)s1	8.11	–
Nc1nc(SCC(=O)NN(c2ccccc2)c2ccccc2)n[nH]1	-8.42	–
COc1ccc(CN2CCC(C)(Oc3cccc(F)c3)C2)c2ccccc12 (stereo not drawn)	-7.83	–
COc1ccc(-c2[nH]ncc2CN(C)Cc2cc(C)[nH]n2)c(F)c1	-11.4	–
O=C(Nc1ccc(F)cc1)N1CCN(c2ccc(F)cc2)CC1	-2.13	–
O=C(NCCc1ccc(F)cc1)c1n[nH]c2ccccc12	28.9	–

SMILES	growth rescue (activation) [%]	Potency
O=[N+]([O-])c1ccc(N2CCN(c3ccc(O)cc3)CC2)c(Cl)c1	–	12.6 µM (active)
O=C(CCn1nnc2ccccc2c1=O)N[C@@H](Cc1c[nH]c2ccccc12)C(=O)O	-8.31	–
CC(C)(C)c1ccccc1NC(=O)CN1C(=O)NC2(CCCC2)C1=O	-20.9	–
COc1cccc(CC(=O)OCC(=O)NCc2ccc3c(c2)OCO3)c1	-6.63	–
O=C(Nc1ccccc1)/C(=C\c1ccco1)NC(=O)c1ccco1	2	–
CN(C)C(CNC(=O)c1cccc(C#N)c1)c1ccco1 (stereo not drawn)	-1.02	–
COc1cccc(CC2(CO)CCN(Cc3cnc(-c4cccc(C)c4)nc3)CC2)c1	8.67	–
COCCCNC(=O)c1ccc(-c2c(C)noc2C)c2ccoc12	14.9	–
CCOC(=O)C1CCN(c2ccc(C(=O)O)cc2[N+](=O)[O-])CC1	18.7	–
CC(C)c1ccc(N(C(=O)c2ccco2)C(C(=O)NC2CCCC2)c2cccnc2)cc1 (stereo not drawn)	13.8	–
Cc1ccc(S(=O)(=O)N(Cc2ccc(Cl)cc2)c2ccccc2C(=O)NCc2cccnc2)cc1	18.2	–
O=C(O)C(F)(F)C(NCc1ccccc1)c1ccccc1 (stereo not drawn)	-7.2	–
Cc1ccc(Cl)cc1NC(=S)N(CCN(C)C)Cc1cccs1	18.7	–
N/C(=N\OC(=O)c1ccc2c(c1)OCO2)c1ccc(Br)cc1	–	3.55 µM (active)
CCCCN(CC)CCCNC(=O)c1ccc(CSc2nc3ccncc3[nH]2)cc1	9.62	–
CCc1ccc(OC2(C)CCN(CCOc3ccc(C)cc3)C2)cc1 (stereo not drawn)	16.9	–
COc1ccccc1OCc1ccc(C(=O)NC(C)c2ccccc2)o1 (stereo not drawn)	-10.7	–
CCOc1ccccc1Oc1cn[nH]c1-c1ccc(OC)cc1O	–	15.8 µM (active)
Cc1cccc(NC(=O)c2nc(S(=O)(=O)Cc3ccccc3)ncc2Cl)c1	–	12.6 µM (active)
COc1ccc(-c2n[nH]c(C)c2-c2ccccc2OC)c(O)c1	-0.59	–
N#Cc1ccccc1NC(=O)c1ccc2c(c1)OCO2	15.1	–
Cc1nc2c(OCc3cccc(Cl)c3)cccn2c1N(C)CC1CC1	7.14	–
